Reference: PubChem BioAssay (Tox21)
Values joined by “and” are separate entries in the source; they are usually repeats but may differ in a detail not shown here. Equal values may be shown once. Inconclusive results are not listed. Active and inactive are the calls of the source. Unless noted, calls come from the whole dose curve; as a rule, active = well fitted curve in the direction sought with a large enough effect in the repeat runs; inconclusive = weak or mixed curves; inactive = no such curve, though single readings can be large; an effect the other way counts as inactive or inconclusive.

Key:
[1] = qHTS assay to test for compound auto fluorescence at 460 nm (blue) in HEK293 cell free culture (AID 720681)
In short: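 Blue fluorescence (Ex 405/Em 460 nm, triamterene-equivalent) was read immediately after pin transfer of compound or DMSO into medium (DMEM, 10% FBS) without cells.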

[2] = qHTS assay to test for compound auto fluorescence at 535 nm (green) in HEK293 cell free culture (AID 720682)
In short: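 DMEM + 10% FBS, cell-free; cpd or DMSO pinned in; Ex485/Em535 read; output as fluorescein-equivalent signal.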

[3] = qHTS assay to test for compound auto fluorescence at 590 nm (red) in HEK293 cell free culture (AID 720683)
In short: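 Red-channel autofluorescence of compounds in culture medium (DMEM, 10% FBS), no cells, measured at 540/590 nm. Rose Bengal sodium is the reference fluorophore for equivalence.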

[4] = qHTS assay to test for compound auto fluorescence at 590 nm (red) in HepG2 cell free culture (AID 720684)
In short: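 Steps: dispense MEM/10% FBS medium, no cells; pin compound or DMSO vehicle; read red channel, Ex/Em 540/590 nm. Output given as Rose Bengal sodium equivalents.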

[5] = qHTS assay to test for compound auto fluorescence at 460 nm (blue) in HepG2 cell free culture (AID 720685)
In short: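 Compound (23 nL) or DMSO pinned into cell-free MEM with 10% FBS; blue fluorescence read at 405/460 nm excitation/emission, expressed as auto-fluorescence equivalency to triamterene.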

[6] = qHTS assay to test for compound auto fluorescence at 535 nm (green) in HepG2 cell free culture (AID 720686)
[7] = qHTS assay to test for compound auto fluorescence at 460 nm (blue) in HepG2 cells (AID 720687)
In short: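 Blue-channel autofluorescence (Ex/Em 405/460 nm, triamterene-equivalent) was measured after 1 hr compound exposure at 37 C, 5% CO2. Cells were HepG2, plated overnight at 37 C in MEM plus 10% FBS.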

[8] = qHTS assay for identifying genotoxic compounds that show differential cytotoxicity against isogenic chicken DT40 cell lines with known DNA damage response pathways - wild type cell line (AID 743012); note: nearly all actives have a fitted effect of over 60% in size; note: potency is the fitted concentration of half-maximal effect
In short: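 First, wild type DT40 cells were plated at 300 per well and equilibrated about 0.5 h at 37 C/5% CO2. Next, compounds in DMSO were added and exposure lasted 40 h. Finally, CellTiter-Glo was added for 30 min at room temperature and luminescence recorded.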

[9] = qHTS assay for identifying genotoxic compounds that show differential cytotoxicity against isogenic chicken DT40 cell lines with known DNA damage response pathways - Rev3 mutant cell line (AID 743014); note: nearly all actives have a fitted effect of over 55% in size; note: potency is the fitted concentration of half-maximal effect
[10] = qHTS assay for identifying genotoxic compounds that show differential cytotoxicity against isogenic chicken DT40 cell lines with known DNA damage response pathways - Rad54/Ku70 mutant cell line (AID 743015); note: nearly all actives have a fitted effect of over 60% in size; note: potency is the fitted concentration of half-maximal effect
[11] = qHTS assay to identify small molecule antagonists of the androgen receptor (AR) signaling pathway - cell viability counter screen (AID 743033; note: nearly all actives have a fitted effect of over 45% in size; note: potency is the fitted concentration of half-maximal effect)
[12] = qHTS assay to identify small molecule antagonists of the androgen receptor (AR) signaling pathway using the MDA cell line - cell viability counter screen (AID 743041; note: nearly all actives have a fitted effect of over 45% in size)
In short: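 Cells were plated at 3,000 per well and left 5 h. Compounds in DMSO were then pinned in, followed by R1881. After 16 h at 37C, CellTiter-Fluor fluorescence gave viability.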

[13] = qHTS assay to identify small molecule antagonists of the glucocorticoid receptor (GR) signaling pathway - cell viability counter screen (AID 720693); note: nearly all actives have a fitted effect of over 55% in size
[14] = target: Glucocorticoid receptor (Homo sapiens) (UniProt P04150); test: qHTS assay to identify small molecule agonists of the glucocorticoid receptor (GR) signaling pathway (AID 720691; active = well fitted activation curve with a large enough effect in the signal ratio in the repeat runs, not every such curve was filed as active; the % refers to the signal ratio)
In short: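 qHTS in GR-bla HeLa cells: 4 h settling at 37 C/5% CO2, 18 h compound incubation at 37 C, 2 h LiveBLAzer B/G FRET substrate at room temperature, fluorescence intensity measured.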

[15] = target: Androgen receptor (Homo sapiens) (UniProt P10275); test: qHTS assay to identify small molecule antagonists of the androgen receptor (AR) signaling pathway (AID 743035; active = well fitted inhibition curve with a large enough effect in the signal ratio in the repeat runs, not every such curve was filed as active; the % refers to the signal ratio)
In short: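 Beta-lactamase FRET read (2 h RT incubation with LiveBLAzer B/G) following 16 h of compound plus R1881 treatment of AR-UAS-bla HEK293 cells, which had been pre-incubated 4 h at 37C.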

[16] = target: Androgen receptor (Homo sapiens) (UniProt P10275); test: qHTS assay to identify small molecule agonists of the androgen receptor (AR) signaling pathway (AID 743036; active = well fitted activation curve with a large enough effect in the signal ratio in the repeat runs, with a control signal flat, not every such curve was filed as active; the % refers to the signal ratio)
In short: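 Screening used 2,000 AR-bla HEK293 cells per well, treated 16 h at 37C with test compounds in DMSO alongside positive and DMSO-only controls; beta-lactamase activity was then read by LiveBLAzer B/G FRET fluorescence after 2 h at room temperature.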

[17] = target: Androgen receptor (Homo sapiens) (UniProt P10275); test: qHTS assay to identify small molecule agonists of the androgen receptor (AR) signaling pathway using the MDA cell line (AID 743040; note: nearly all actives have a fitted effect of over 20% in size)
In short: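 Cells plated, 5 h at 37C/0% CO2; compound or DMSO pinned; 16 h at 37C; ONE-Glo added; luminescence measured after 30 min at room temperature. Reporter line: MDA-kb2 with MMTV-luciferase responsive to AR and GR.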

[18] = target: Androgen receptor (Homo sapiens) (UniProt P10275); test: qHTS assay to identify small molecule antagonists of the androgen receptor (AR) signaling pathway using the MDA cell line (AID 743042; note: nearly all actives have a fitted effect of over 55% in size)
In short: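 Antagonist mode: compounds plus R1881 agonist added to MDA-kb2 AR-luc cells, incubated 16 h at 37C. Luciferase reporter luminescence quantified, with multiplexed CellTiter-Fluor readout for cell viability.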

[19] = target: Glucocorticoid receptor (Homo sapiens) (UniProt P04150); test: qHTS assay to identify small molecule antagonists of the glucocorticoid receptor (GR) signaling pathway (AID 720692; active = well fitted inhibition curve with a large enough effect in the signal ratio in the repeat runs, not every such curve was filed as active; the % refers to the signal ratio; note: potency is the fitted concentration of half-maximal effect)
In short: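 Inhibition of glucocorticoid signalling is measured in HeLa cells with a GRE-controlled beta-lactamase reporter; cells are co-treated with compound and 5 nM dexamethasone (final) for 18 h before FRET substrate readout.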

Measured: Potency

Androgen receptor (Homo sapiens), sequence (P10275 whole entry, looked up): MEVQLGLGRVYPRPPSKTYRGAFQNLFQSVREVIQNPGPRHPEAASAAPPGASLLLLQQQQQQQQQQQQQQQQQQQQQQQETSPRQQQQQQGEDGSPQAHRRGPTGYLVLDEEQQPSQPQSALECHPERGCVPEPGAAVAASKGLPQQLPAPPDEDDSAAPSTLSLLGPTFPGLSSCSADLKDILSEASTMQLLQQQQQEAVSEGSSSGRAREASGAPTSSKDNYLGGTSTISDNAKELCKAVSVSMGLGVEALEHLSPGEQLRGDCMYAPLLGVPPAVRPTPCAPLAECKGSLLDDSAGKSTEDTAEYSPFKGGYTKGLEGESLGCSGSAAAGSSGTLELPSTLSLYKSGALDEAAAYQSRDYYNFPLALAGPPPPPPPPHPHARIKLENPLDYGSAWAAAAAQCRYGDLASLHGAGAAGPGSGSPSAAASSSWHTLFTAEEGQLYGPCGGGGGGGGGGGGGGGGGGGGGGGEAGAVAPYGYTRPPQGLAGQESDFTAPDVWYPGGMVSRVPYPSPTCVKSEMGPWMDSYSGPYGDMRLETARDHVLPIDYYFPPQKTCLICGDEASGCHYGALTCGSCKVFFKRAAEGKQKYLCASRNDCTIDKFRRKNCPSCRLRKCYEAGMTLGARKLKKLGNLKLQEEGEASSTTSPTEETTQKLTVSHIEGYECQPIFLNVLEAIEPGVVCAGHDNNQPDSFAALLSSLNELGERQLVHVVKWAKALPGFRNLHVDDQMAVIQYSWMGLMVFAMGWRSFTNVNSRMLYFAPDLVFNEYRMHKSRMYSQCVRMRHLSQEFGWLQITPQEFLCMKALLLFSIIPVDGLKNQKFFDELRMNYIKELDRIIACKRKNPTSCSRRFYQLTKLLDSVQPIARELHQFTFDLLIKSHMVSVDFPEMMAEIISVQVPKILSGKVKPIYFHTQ
Glucocorticoid receptor (Homo sapiens), sequence (P04150 whole entry, looked up): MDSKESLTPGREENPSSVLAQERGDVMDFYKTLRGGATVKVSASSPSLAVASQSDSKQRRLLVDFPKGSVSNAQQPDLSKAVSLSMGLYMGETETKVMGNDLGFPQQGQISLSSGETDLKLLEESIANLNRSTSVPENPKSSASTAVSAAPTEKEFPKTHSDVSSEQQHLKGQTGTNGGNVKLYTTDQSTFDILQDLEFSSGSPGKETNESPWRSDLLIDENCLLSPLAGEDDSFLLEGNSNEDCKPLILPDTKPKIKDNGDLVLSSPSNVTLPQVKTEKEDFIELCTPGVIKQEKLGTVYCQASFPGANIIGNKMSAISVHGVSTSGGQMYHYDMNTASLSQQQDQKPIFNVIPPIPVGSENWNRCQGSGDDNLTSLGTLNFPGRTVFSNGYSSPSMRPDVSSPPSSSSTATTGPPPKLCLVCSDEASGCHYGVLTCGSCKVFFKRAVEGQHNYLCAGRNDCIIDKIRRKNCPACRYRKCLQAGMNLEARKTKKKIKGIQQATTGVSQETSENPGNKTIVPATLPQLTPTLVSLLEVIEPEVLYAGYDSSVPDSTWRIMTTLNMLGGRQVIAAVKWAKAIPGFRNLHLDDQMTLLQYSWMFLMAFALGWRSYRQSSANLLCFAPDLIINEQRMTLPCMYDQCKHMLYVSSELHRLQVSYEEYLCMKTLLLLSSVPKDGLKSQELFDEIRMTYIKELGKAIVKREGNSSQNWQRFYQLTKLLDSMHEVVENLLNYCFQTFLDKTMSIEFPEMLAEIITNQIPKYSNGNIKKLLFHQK

CC(=O)NC1(c2cccc(F)c2)CCN(CC[C@@]2(c3ccc(Cl)c(Cl)c3)CN(c3ccccc3)C(=O)CO2)CC1
inactive: [1] | [2] | [3] | [4] | [5] | [6] | [7] | [12]
active: [8] 43.4 µM | [9] 54.6 µM | [10] 48.7 µM | [11] 39 µM

N#[N+]c1ccc2c(S(=O)(=O)[O-])cccc2c1O
not listed: [8] | [14] | [15] | [16] | [17] | [18] | [19]
inactive: all other assays above

CCCCCC[C@@H](O)C/C=C\CCCCCCCC(=O)OCC(O)CO (some centres undefined)
not listed: [7] | [9] | [10] | [19]
inactive: all other assays above

C[C@]12CC[C@@H]3c4ccc(O)cc4CC[C@H]3[C@@H]1CC[C@@H]2OC(=O)CCC1CCCC1
active: [19] 10.7 µM and 8.49 µM | [8] 11.9 µM | [9] 24.3 µM | [10] 11.9 µM
not listed: [13] | [14] | [15] | [16] | [17] | [18]
inactive: all other assays above

N#CCCN(CCO)CCO
not listed: [3] | [15] | [16] | [17] | [18] | [19]
inactive: all other assays above

CCC(C)COC(C)=O (centres undefined)
not listed: [4] | [5] | [10] | [15] | [16] | [17] | [18]
inactive: all other assays above

CCCCCCCCCCC(=O)O
not listed: [15] | [16] | [17] | [18] | [19]
inactive: all other assays above

O=C(O)c1cccc(-c2noc(-c3ccccc3F)n2)c1
not listed: [13] | [15] | [16] | [17] | [18]
inactive: all other assays above

C[C@H]1c2cccc(O)c2C(O)=C2C(=O)[C@]3(O)C(O)=C(C(N)=O)C(=O)[C@@H](N(C)C)[C@@H]3[C@@H](O)[C@@H]21
not listed: [8] | [9] | [10] | [16] | [19]
inactive: all other assays above
